PDI turbidity – PDI (human) enzyme inhibition | AID 588391 | PDI insulin aggregation turbidity, A650, 90 min | inhibition, % at 10 µM | 0.052% of 350,000 active;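 active = mean inhibition across replicates of 30% or more, whatever share of single replicates reach that level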
Target sequence (P07237 whole entry, looked up): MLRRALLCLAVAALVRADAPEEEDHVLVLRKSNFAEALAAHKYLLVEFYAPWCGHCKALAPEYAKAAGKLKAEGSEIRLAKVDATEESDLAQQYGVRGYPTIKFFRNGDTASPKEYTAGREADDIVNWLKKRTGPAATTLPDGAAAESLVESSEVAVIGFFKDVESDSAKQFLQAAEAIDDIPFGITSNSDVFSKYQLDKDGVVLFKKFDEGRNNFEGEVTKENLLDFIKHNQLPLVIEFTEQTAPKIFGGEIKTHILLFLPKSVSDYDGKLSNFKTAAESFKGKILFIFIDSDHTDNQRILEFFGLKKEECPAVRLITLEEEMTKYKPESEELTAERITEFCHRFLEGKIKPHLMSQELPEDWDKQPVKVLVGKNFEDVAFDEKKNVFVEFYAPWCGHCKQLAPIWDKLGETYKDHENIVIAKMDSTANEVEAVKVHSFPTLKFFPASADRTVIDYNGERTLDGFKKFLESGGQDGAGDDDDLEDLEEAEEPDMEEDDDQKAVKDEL
ERp5 block – blocks human ERp5 reductase activity on insulin; Q15084; ERp5 insulin aggregation, absorbance 650 nm, 90 min; inhibition, % at 9.99 µM; 0.05% of 350,000 active; AID 651711;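 active = mean replicate inhibition above about 25%, with every replicate also reaching it, limit read from the data, passing the limit was not always enough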
NRP1-CendR mod – NRP-1/CendR interaction modulation; O14786; FAM-RPARPAR peptide binding to NRP-1, fluorescence polarization; inhibition, % at 25 µM; 0.85% of 360,000 active;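 active = inhibition or corrected inhibition above about 18%, plus a signal ratio from 0.5 to 1.5, limit read from the data, passing the limit was not always enough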
PglD DTNB – blocks C. jejuni PglD acetyltransferase activity; purified PglD enzyme, DTNB colorimetric CoA detection; inhibition, % at 12.5 µM; 0.098% of 360,000 active; in the data active = inhibition above about 16%, passing the limit was not always enough
ARNT TACC3 PPI – disruptors of human ARNT/TACC3 interaction; AlphaScreen His-ARNT PAS-B/GST-TACC3 binding, luminescence; TACC3 fragment carries E629A point mutation; inhibition, % at 9.99 µM; 0.66% of 390,000 active;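 active = mean inhibition of replicates at least 50% and at least half of replicates each reaching 50%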;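 also: 0% = complete ARNT plus TACC3 wells and 100% = ARNT alone without TACC3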
ALR inh – human ALR oxidase inhibition via reduced H2O2 | P55789 | purified ALR, DTT oxidation, H2O2 HRP-luminol luminescence | inhibition, % (no concentration beside the values) | 3.8% of 290,000 active;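 active = mean replicate inhibition above about 79%, with every replicate also reaching it, limit read from the data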
Active calls of the source: *; nt = no result given. Only a selection was taken, and hits are over-represented in it overall.

SMILES | PDI turbidity | ERp5 block | NRP1-CendR mod | PglD DTNB | ARNT TACC3 PPI | ALR inh
COc1cccc(OCC(=O)Nc2cc(NC(=O)COc3cccc(OC)c3)cc(C(=O)O)c2)c1 | -14.7 | 1.2 | -6.8 | -2.7 | 10.0 | 99.1*
CCC(c1nnc(SCC(=O)Nc2c(F)cccc2F)n1Cc1ccccc1)N(C)C (stereo unspecified) | 6.7 | 3.9 | 0.6 | 0.8 | -0.3 | -7.7
C[C@@H]1CN([C@H](C)CO)S(=O)(=O)c2ccc(-c3ccccc3)cc2O[C@@H]1CN(C)C | nt | 0.6 | nt | 2.3 | -11.0 | nt
CCC1C(C#N)=C(SCC(N)=O)NC2=C1C(=O)CC(C)(C)C2 (stereo unspecified) | 0.6 | 1.7 | 7.1 | 0.4 | nt | 96.6*
CCCCC(O)(CCCC)C(=O)NN(C(=O)OCC)c1ccccc1 | 0.5 | nt | 5.4 | nt | 0.9 | -18.1
O=C(O)CCCCCn1c(SCC(=O)c2ccc(O)c(O)c2)nc2ccsc2c1=O | 31.7* | nt | -147.6 | nt | 15.0 | 99.3*
Cc1ccc(C=Nc2cccnc2N)cc1 | 3.8 | nt | -8.3 | nt | 6.0 | 12.8
COc1nc(NCC(C)C)nc(Oc2ccc(=O)n(-c3ccccc3)n2)n1 | nt | -14.8 | 3.9 | 0.4 | 7.1 | 78.5*
O=C(CN1CCOCC1)NCC[C@@H]1CC[C@H](NS(=O)(=O)c2ccc(F)cc2)[C@@H](CO)O1 | nt | 2.4 | nt | -5.6 | -3.8 | nt
CC(C)(C)[S@](=O)N1Cc2cc(C(=O)NCc3ccc4c(c3)OCO4)nc(-c3cccc(-c4ccncc4)c3)c2[C@@H]1CCO | nt | 2.8 | nt | 14.5 | -2.2 | nt
C[C@H](CO)N1C[C@H](C)[C@H](CN(C)C(=O)Nc2ccccc2)Oc2c(cccc2N(C)C)C1=O | nt | -2.2 | nt | -3.3 | -1.2 | nt
COc1ccc(/C=C(\C#N)c2nc3ccccc3[nH]2)cc1O | 3.5 | -2.3 | 4.4 | -0.4 | -8.1 | nt
CC(=O)NS(=O)(=O)c1ccc(NC(=O)c2ccc3c(c2)C(=O)N(CCC(C)C)C3=O)cc1 | 15.8 | nt | 5.9 | -0.2 | 8.5 | 91.7*
CCN(CC)CCn1c2ccccc2c2n[nH]c(=S)nc21 | 0.6 | -1.4 | 7.5 | 6.2 | 15.8 | 93.8*
Cc1ccc2[nH]c(-c3cccc(N)c3)cc2c1 | 3.7 | nt | 5.7 | 0.2 | -5.1 | 98.5*
COc1cc(/C=N/NC(=O)c2cc(-c3ccc4c(c3)OCO4)n[nH]2)ccc1O | 1.0 | 3.6 | 5.1 | nt | -0.8 | 90.9*
Cc1ccc(C(c2c(C)nn(-c3ccccc3)c2N)c2c(C)nn(-c3ccccc3)c2N)cc1 | 4.6 | -1.3 | 30.2* | -8.0 | 2.7 | -1.2
O=C(O)CC1S/C(=N\N=C/c2ccccc2)N(c2ccc(O)cc2)C1=O (stereo unspecified) | -4.4 | -1.0 | 1.0 | -0.4 | 4.8 | 5.4
Cn1cc(SCC(=O)NCC2CCCO2)c2ccccc21 (stereo unspecified) | nt | -7.2 | -0.8 | -2.3 | -3.3 | 97.4*
Cc1ccc(C(=O)N2CCN(c3ccccc3O)CC2)cc1S(=O)(=O)N1CCCCC1 | 0.6 | 0.0 | -3.0 | 1.1 | -7.3 | 97.6*
Cc1ccc(SCCN2CCN(CCc3ccccc3)CCC2=O)cc1 | 7.0 | -4.6 | 24.8 | 2.6 | -7.4 | nt
COc1ccccc1N(CC(=O)NC1CCCC1)C(=O)CCC(=O)Nc1cc(C)on1 | 10.9 | nt | 5.2 | 3.9 | -1.1 | 2.9
CCN(C[C@@H]1[C@@H](c2ccccc2)[C@@H](CO)N1CC1CC1)C(=O)c1ccccc1F | nt | 2.8 | nt | nt | nt | nt
O=[N+]([O-])c1c(NCCCO)cc(SCc2ccco2)c2nonc12 | -0.1 | 0.5 | 1.3 | nt | 3.2 | 3.1
C[C@@H]1CN([C@H](C)CO)C(=O)c2cc(NS(C)(=O)=O)ccc2O[C@@H](C)CCCCO[C@H]1CN(C)C(=O)Nc1ccc2c(c1)OCO2 | nt | 4.2 | nt | 0.4 | 1.7 | nt
CC(C)NC(=O)c1onc(CSc2cccc3ccccc23)c1C(=O)O | 8.9 | 6.2 | -6.9 | 0.5 | 0.6 | 98.1*
CCNC(=O)Nc1ccc2c(c1)C(=O)N(C)[C@H]1CC[C@@H](CC(=O)Nc3ccccc3)O[C@H]1CO2 | nt | 0.3 | nt | -0.9 | 2.0 | nt
Cc1nc(SCC(=O)c2ccc(F)cc2)c([N+](=O)[O-])[nH]1 | 11.1 | nt | -10.8 | -5.2 | 1.0 | 93.3*

High-throughput results as filed in PubChem BioAssay.
